Results on 33 compounds are retold here after the supplement of paper PMC6518042.

Each structure is given as a SMILES string. Values without a mark were called inactive.

One experiment concerns Pectobacterium parmentieri SCC3193. The experiment in a line: DuctApe activity index (growth/respiration on compound as sole nutrient source, blank-subtracted) (activity index (0-3)); higher = stronger utilization of the compound, active = 3 or more. As to conditions: nutrient role (plate category): carbon. On the procedure:
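Biolog Phenotype Microarray plates PM1, PM2A (carbon), PM3 (nitrogen) and PM4 (phosphorus/sulfur) inoculated with P. parmentieri SCC3193 in M9-C minimal salts medium with Biolog dye A, and read in the OmniLog for 46 h. Each well was tested in triplicate and the experiment was run twice. DuctApe computed a blank-subtracted activity index (AV, 0-3) from the mean curves; growth is positive at AV >= 3 and negative at AV <= 2.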
With `OC[C@H]1O[C@H](OC[C@H]2O[C@H](O[C@H]3[C@H](O)[C@@H](O)[C@@H](O)O[C@@H]3CO)[C@H](O)[C@@H](O)[C@@H]2O[C@H]2O[C@H](CO)[C@@H](O)[C@H](O)[C@H]2O)[C@H](O)[C@@H](O)[C@@H]1O` [Glycogen], the DuctApe activity index is 0.

As to `O=C(O)Cc1ccc(O)cc1` [p-Hydroxyphenyl Acetic acid], the DuctApe activity index was 0.

Turning to `O=C[C@H](O)[C@@H](O)[C@H](O)[C@H](O)COP(=O)(O)O` [D-Glucose-6-Phosphate], the DuctApe activity index was 3 (active).

Take `NCCCC[C@H](N)C(=O)O` [L-Lysine]: the DuctApe activity index is 0.

On to `O=C[C@H](O)[C@H](O)[C@@H](O)CO` [L-Lyxose], for which the DuctApe activity index is 0.

`O=C(O)[C@@H]1CCCN1` [L-Proline]: the DuctApe activity index was 0.

As to `O=C(O)/C=C/C(=O)O` [Fumaric acid], the DuctApe activity index was 3 (active).

`NCC(=O)N1CCC[C@H]1C(=O)O`: the DuctApe activity index was 0.

As to `Nc1ncnc2c1ncn2[C@H]1C[C@H](O)[C@@H](CO)O1` [2`-Deoxyadenosine], the DuctApe activity index was 1.

For `CC(C)C[C@H](N)C(=O)O` [L-Leucine], the DuctApe activity index is 1.

On to `CC(=O)N[C@@H](CO)[C@@H](O)[C@H](O)[C@H](O)CO` [N-Acetyl-D-Glucosaminitol], for which the DuctApe activity index was 0.

For the compound `OC[C@H]1OC(O[C@H]2[C@H](O)[C@@H](CO)OC(O[C@H]3[C@H](O)[C@@H](CO)OC(O)[C@@H]3O)[C@@H]2O)[C@H](O)[C@@H](O)[C@@H]1O` (stereo not given in full) [Laminarin], the DuctApe activity index was 0.

For `OCC1(O)OC[C@@H](O)[C@@H](O)[C@H]1O` (stereo partly drawn) [D-Psicose], the DuctApe activity index is 3 (active).

As for `OC[C@H]1O[C@H](OC[C@H]2O[C@H](O[C@]3(CO)O[C@H](CO)[C@@H](O)[C@@H]3O)[C@H](O)[C@@H](O)[C@@H]2O)[C@H](O)[C@@H](O)[C@H]1O` [D-Raffinose], the DuctApe activity index is 3 (active).

As to `C[C@H](N)C(=O)O` [L-Alanine], the DuctApe activity index is 0.

On to `O=C1O[C@H]([C@@H](O)CO)[C@@H](O)[C@@H]1O` [L-Galactonic acid-g-Lactone], for which the DuctApe activity index was 3 (active).

Regarding `NCC(=O)N[C@@H](CCC(=O)O)C(=O)O`, the DuctApe activity index is 0.

Regarding `O=C(O)[C@H]1O[C@@H](O)[C@H](O)[C@@H](O)[C@H]1O` [Pectin], the DuctApe activity index is 3 (active).

On to `Cc1cn([C@H]2C[C@H](O)[C@@H](CO)O2)c(=O)[nH]c1=O` [Thymidine], for which the DuctApe activity index is 1.

Regarding `O=C(O)[C@@H](O)[C@H](O)C(=O)O` [D-Tartaric acid], the DuctApe activity index was 0.

In the case of `O[C@@H]1[C@H](O)[C@H](O)CO[C@H]1O` [D-Ribose], the DuctApe activity index was 3 (active).

The experiment is the same for the next values; noted with them: nutrient role (plate category): nitrogen.
In the case of `Nc1[nH]cnc2ncnc1-2` [Adenine], the DuctApe activity index was 0.

With `OC[C@H]1O[C@@H](n2cnc3c(O)nc(O)nc32)[C@H](O)[C@@H]1O` [Xanthosine], the DuctApe activity index is 0.

Consider `NCCCC[C@H](N)C(=O)O` [L-Lysine], for which the DuctApe activity index was 0.

Consider `N[C@H](CCC(=O)O)C(=O)O` [D-Glutamic acid], for which the DuctApe activity index was 0.

For the compound `NCC(=O)N[C@@H](CC(N)=O)C(=O)O`, the DuctApe activity index was 1.

As for `Nc1ccn([C@@H]2O[C@H](CO)[C@@H](O)[C@H]2O)c(=O)n1` [Cytidine], the DuctApe activity index is 3 (active).

Consider `O=C(O)[C@@H]1CCCN1` [L-Proline], for which the DuctApe activity index was 0.

As to `CC(C)C[C@H](N)C(=O)O` [L-Leucine], the DuctApe activity index is 0.

As for `Cc1c[nH]c(=O)[nH]c1=O` [Thymine], the DuctApe activity index is 0.

In the case of `NCCCC[C@@H](N)C(=O)O` [D-Lysine], the DuctApe activity index is 0.

In the case of `C[C@H](N)C(=O)O` [L-Alanine], the DuctApe activity index was 0.

For the compound `NCC(=O)N[C@@H](CCC(=O)O)C(=O)O`, the DuctApe activity index is 1.

For `Cc1cn([C@H]2C[C@H](O)[C@@H](CO)O2)c(=O)[nH]c1=O` [Thymidine], the DuctApe activity index is 0.

Staying with this experiment, now noted: nutrient role (plate category): phosphate & sulphur.
Take `O=C[C@H](O)[C@@H](O)[C@H](O)[C@H](O)COP(=O)(O)O` [D-Glucose-6-Phosphate]: the DuctApe activity index was 2.

For `O=P(O)(O)OC[C@H]1OC(O)[C@@H](O)[C@@H](O)[C@@H]1O` (stereo partly drawn) [D-Mannose-6-Phosphate], the DuctApe activity index is 1.

Take `O=C(O)COP(=O)(O)O` [Phospho-Glycolic acid]: the DuctApe activity index is 1.

As to `CS(=O)(=O)CC[C@H](N)C(=O)O` [L-Methionine Sulfone], the DuctApe activity index is 0.

In the case of `O=C(O)[C@H](O)[C@@H](O)[C@H](O)[C@H](O)COP(=O)(O)O` [6-Phospho-Gluconic acid], the DuctApe activity index is 2.

As to `N[C@@H](Cc1ccc(OP(=O)(O)O)cc1)C(=O)O` [O-Phospho-L-Tyrosine], the DuctApe activity index is 2.
